Hit rate of the full screen: of about 1,800 compounds, about 1,400 (78%) were called active. Inconclusive results (about 2%) are left out.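 How the source made its calls: active means fitted curve crossing a set activation limit at or below the highest valid dose tested; inconclusive means flat fit at 30 to 70% activation, or poor fit; inactive means the rest, including signal decreases.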 The set was probably picked from earlier hits. These entries were drawn from the full list. Results with a measured potency or affinity are listed apart.
Assay: N-linked glycosylation inhibitors, luciferase reporter, dose response, D54 ERlucT cells, luminescence, cherry-picks (AID 624491);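 further: signal gain reflects blocked N-linked glycosylation of a luciferase reporter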
Conditions: 24 h, 100% = twice neutral-control luminescence; series mostly up to 19.5 µM; activation (NLG inhibition): at the top concentration

Activation (NLG inhibition), inactive:
COc1ccc(NC(=O)C2Cc3c(-c4ccc5c(c4)OCO5)ccnc3O2)cc1 (configuration not stated) -4.2%
O=C(O)c1ccccc1OC(C(=O)Nc1cc(Cl)cc(Cl)c1)c1ccccc1 (configuration not stated) 173%
CCOc1cc(S(=O)(=O)NCc2ccc(OC)cc2)c(OCC)cc1-n1cnnn1 74.3%
CCOc1ccc2c(c1)C(=NNC(=O)c1ccncc1)c1cc(OCC)ccc1-2 12.9%
O=C(Nc1cccc(C(F)(F)F)c1)c1sc(Cl)nc1C(F)(F)F 6.11%
Cc1cc(O)c(NC(=O)c2cc([N+](=O)[O-])ccc2Cl)cc1C 41.7%
O=C(Cc1cccs1)NCCS(=O)(=O)N1CCN(c2ccccc2F)CC1 31.5%
CCc1ccc(NC(=O)Cn2c(=O)n(CCC(=O)NC3CCN(Cc4ccccc4)CC3)c(=O)c3ccccc32)cc1 133%
CCCn1c2ccccc2c2cnn(CC(=O)NC3CCCC(C)C3C)c(=O)c21 (configuration not stated) 9.84% [at 5 µM]
CNC(=O)COC(=O)c1ccccc1C(=O)c1ccc(Cl)c([N+](=O)[O-])c1 11% [at 1.2 µM]
COc1ccc(CN(C(=O)c2ccc(CN3CCOCC3)o2)C(C(=O)NCC2CCCO2)c2ccc(F)cc2)cc1 (configuration not stated) 2.01%
Nc1c(C(=O)c2ccccc2)sc2nsc(SCCN3CCOCC3)c12 28.1%
O=C1OC(c2ccc(F)cc2)CC1CN1CCOCC1 (configuration not stated) 13.6%
COC(=O)Nc1ccc(S(=O)(=O)N2CCCc3ccccc32)cc1 -4.31%
CCOc1ccc2[nH]c(=O)c(CN(Cc3ccc(F)cc3)C(=O)c3ccco3)cc2c1 31.5%
O=C(N/N=C/c1cccnc1)c1cc(-c2ccc(Br)cc2)nc2ccccc12 9.58%
COc1ccc(CN2C(=O)C(C)Nc3ncnc(N4CCc5ccccc5C4)c32)cc1 (configuration not stated) 6.37%
CC1Nc2ncnc(N3CCc4ccccc4C3)c2N(Cc2ccc(Br)cc2)C1=O (configuration not stated) 41.9%
Cc1cccc2[nH]c3c(N4CCC5(CC4)OCCO5)ncnc3c12 23.9%
COc1ccc(Cn2c(=O)c3[nH]cnc3n(-c3ccccc3C)c2=O)cc1 41.5%
O=C(Nc1ccccc1)N1CCC(c2nc(-c3ccc(S(=O)(=O)N4CCOCC4)cc3)no2)CC1 17.9%
COc1ccc(/C=C/C(=O)c2ccc3c4c(cccc24)CC3)cc1 41.7%
COc1cc(/C=C/C(=O)c2ccc(Cl)s2)cc(OC)c1O 11.1%
COc1cc(O)c(C(=O)/C=C/c2ccccc2)c(OC)c1 18.2%
COc1ccc(/C=C2\CN(Cc3ccccc3)C/C(=C\c3ccc(OC)cc3)C2=O)cc1 -8.86%
CN1C/C(=C\c2ccc(N3CCOCC3)cc2)C(=O)/C(=C/c2ccc(N3CCOCC3)cc2)C1 -8.7%
COc1ccc(C(=O)/C=C/c2ccc(OC3CSC3)cc2)cc1OC 55.4%
CCOc1ccc(/C=C/C(=O)c2ccccc2)cc1OC 28.2%
COc1ccc(C2=Nn3c(nnc3-c3ccc(OC)cc3)SC2)cc1 7.21%
COc1ccc(C2=Nn3c(nnc3-c3ccco3)SC2)cc1 68.5%
COc1ccc(OC)c(-c2nnc3n2N=C(c2ccc(OC)c(OC4CCCC4)c2)CS3)c1 -3.46%
COc1ccc2nc(-c3ccco3)c(-c3ccco3)nc2c1 2.38%
O=S1(=O)C=CC(Nc2cccc(Cl)c2)C1 (configuration not stated) 19.2%
O=C(CSc1nc2nc(-c3cccs3)cc(C(F)(F)F)c2c(=O)[nH]1)C(F)(F)F 36.6%
Cc1ccc(C)n1-c1ccc(C(=O)/C=C/N(C)C)cc1 5.31%
Cc1ccc(-c2cc(NC(=O)CCl)n(-c3ccccc3)n2)cc1 -70.1%
CCOc1ccccc1NC(=O)Cn1nnc(C(=O)NCc2ccc3c(c2)OCO3)c1N 46.6%
COc1cc(Cl)c(C)cc1NC(=O)CN1CCN(C(=O)C2CC2)CC1 21.3%
COc1ccc(NC(=O)C2Cc3c(-c4cccc(C(C)=O)c4)ccnc3O2)cc1 (configuration not stated) 16.6%
CCNC(=O)COc1ccc(/C=C2\COc3ccccc3C2=O)cc1OC 19.8% [at 5 µM]
CN(Cc1ccc(Cl)s1)C(=O)CCl -17.1%
CCN(CC(=O)NCc1ccc(F)cc1)C(=O)/C=C/c1ccc(OC)c(S(=O)(=O)NC(C)C)c1 40%
CN1C(=O)c2cccc3c(S(=O)(=O)Nc4ccccc4F)ccc1c23 52.8%
CCN(CC)CCCNC(=O)c1cc2c(=O)n(CC)c3ccccc3c2s1 21.5%
COc1cc(C2=NOC(C(=O)NCc3cccs3)C2)cc(OC)c1OC (configuration not stated) 26.4%
CCOC(=O)Nc1c2ccccc2nc2ccccc12 62.4%
O=C(O)c1ccc(CN2C(=O)c3cccc4c([N+](=O)[O-])ccc(c34)C2=O)cc1 -46.8%
Cc1noc(C)c1COc1ccc(C(=O)NNC(=O)c2ccccc2)cc1 44.8%
CC[C@@]1(c2ccccc2OC)ON(c2ccccc2C(F)(F)F)C1=O 10.9%
COc1cccc(C(=O)Nc2ncc3c(n2)CC(c2ccc(OC)cc2OC)CC3=O)c1 (configuration not stated) 37.5%
COc1ccccc1C1=NOC(COc2ccc3c(C)cc(=O)oc3c2)C1 (configuration not stated) 33.4%
Cc1nc2c3cc(F)ccc3n(CCN3CCCCC3)c2s1 35.5%
NNC(=O)c1ccc2nc(-c3ccc(Br)cc3)cn2c1 610%
Cc1ccc(-c2cc(C(=O)N/N=C/c3c[nH]c4ccccc34)[nH]n2)cc1 30.9%
COc1ccc(CCn2c(=N)c(C(=O)NC3CCCC3)cc3c(=O)n4ccccc4nc32)cc1OC 55.9%
COc1cc2cc(C(c3nnnn3C(C)(C)C)N3CCc4ccccc4C3)c(=O)[nH]c2cc1OC (configuration not stated) 18%
Cc1cccc(N2CCN(C(=O)c3ccc(Cl)c(S(=O)(=O)NCc4ccco4)c3)CC2)c1C 29.6%
C=CCN(CC=C)C(=O)CN1C(=O)NC(C)(c2ccc3cc(OC)ccc3c2)C1=O (configuration not stated) 3.96% [at 5 µM]
NC(=O)/C=C\C(=O)Nc1cccc(C(F)(F)F)c1 -15.6%
O=S(=O)(Nc1cccc2cccnc12)c1ccc(S(=O)(=O)N2CCCC2)cc1 -10.1%
Cc1cc(NC(=O)CSc2nc(C3CC3)nc3sc(C)c(C)c23)no1 17.8%
CCN(CC)C(=O)CSc1nc2c(sc(=S)n2-c2ccccc2)c(=O)n1Cc1ccco1 10.5%
COc1ccc(N(CC(=O)Nc2cc(Cl)ccc2OC)S(=O)(=O)c2c(C)noc2C)cc1 15.9%
Cc1cc(Br)ccc1NC(=O)CCCOc1cc(=O)n(C)c2ccccc12 30.6%
N#Cc1c(NC(=O)c2cnccn2)sc2c1CCCC2 6.08%
O=c1cc(N=Nc2ccc(Cl)cc2)[nH]c(=O)[nH]1 34.3% [at 5 µM]
CCCCCCCCn1c2c(c(=N)c3c1CCC3)CCCC2 73.5%
O=C(N/N=C\c1ccc([N+](=O)[O-])o1)c1cncc(Br)c1 -28.4%
CCOC(=O)c1ccc(-c2ccc(/C=N/NC(=O)CN(c3cccc(C)c3)S(C)(=O)=O)o2)cc1 212%
COc1cc2c(cc1OC)C(C)N(C(=O)Nc1ccccc1)CC2 (configuration not stated) 17.2%
CC1c2cc3c(cc2CCN1C(=O)c1ccc(Br)cc1)OCCCO3 (configuration not stated) 40%
Nc1nonc1-c1nc2ccccc2n1Cc1ccccc1 30%
Nc1nonc1-c1nc2ccccc2n1CC(=O)N/N=C\c1ccc(-c2ccc(Cl)cc2)o1 70.3%
CCOc1cccc2sc(Nc3nc4ccc(NC(C)=O)cc4s3)nc12 29.5%
Oc1ccc(NCc2ccccc2OCc2ccccc2)cc1 24.1%
CCc1cccc(CC)c1NC(=O)CN1C2CCCC1CC(NC(=O)Nc1cccc(OC)c1)C2 (configuration not stated) 119%
Cc1cc(NCCCN(C)C)n2c(nc3ccccc32)c1C#N 23%
CC1Cc2ccccc2N1C(=O)CSc1nn2c(=O)c(C(C)(C)C)nnc2s1 (configuration not stated) 30.3%
COc1ccc(OC)c(N(CC(=O)Nc2cccnc2)S(=O)(=O)c2ccc(C)cc2)c1 38.7%
COCC(=O)OC/C(O)=C(\C#N)c1nc2ccccc2[nH]1 -48.3%
CC(C)Oc1ccc(C(=O)Nc2ccc3c(c2)n(C)c(=O)n3C)cc1 4.1% [at 5 µM]
O=C(NC1CCCC(C(F)(F)F)C1)c1ccc([N+](=O)[O-])o1 (configuration not stated) -15.2%
O=C(Nc1cccc2ccccc12)c1ccc([N+](=O)[O-])o1 -36%
O=C(Nc1ccc(N2CCCC2)c(Cl)c1)c1ccc([N+](=O)[O-])o1 -78.1%
CCn1cc([N+](=O)[O-])c(C(=O)Nc2nc(-c3ccc(C)c(C)c3)c(C)s2)n1 57.7%
O=C(Nc1nc2ccccc2s1)c1ccc([N+](=O)[O-])o1 3.59%
O=C(NC(=S)Nc1cccc(S(=O)(=O)NC2=NCCC2)c1)c1cc(-c2ccco2)nc2ccccc12 23.7%
COc1ccc(/C=C2\COc3ccccc3C2=O)cc1OC -3.49%
C[C@H](CO)N1C[C@H](C)[C@@H](CN(C)Cc2ccccc2)Oc2ccc(NC(=O)CCCCCC(=O)Nc3ccccc3N)cc2C1=O 4.91% [at 5 µM]
O=C(NC1CCCCC1)C(c1cccnc1)N(C(=O)CCl)c1cccc(Cl)c1 (configuration not stated) -94.9%
COc1ccc(N(C(=O)CCl)C(C(=O)NC2CCCCC2)c2cccnc2)cc1 (configuration not stated) -95.5%
CC(=O)Cn1ncc(Br)c(Br)c1=O -52.5%
CCN1/C(=C/c2sc(-c3ccccc3C)c[n+]2C)Sc2ccccc21 -9.29%
CCOC(=O)c1c(NC(=O)CCl)sc(C(=O)N(CC)CC)c1C 5.73%
COc1ccc(C(=O)/C=C/Sc2nc3ccccc3o2)cc1 5.52%
CCOc1ccc(N(C)S(=O)(=O)c2ccc(-c3cc(C)no3)s2)cc1 39.3%
Cc1cccc(N(C)S(=O)(=O)c2ccc(-c3cc(C)no3)s2)c1 32.2%
O=C1c2ccccc2-c2n[nH]c(=O)c3ccc(N4CCCCC4)c1c23 41.3%
COc1cc(C2=NOC(C(=O)NCc3ccc(F)cc3)C2)cc(OC)c1OC (configuration not stated) 13.2%
CCn1ncc(C2=NOC(C(=O)NCc3ccc(Cl)cc3)C2)c1C (configuration not stated) 20.7%
O=C(NCc1ccc(OC(F)(F)F)cc1)C1CC(c2ccc(C(F)(F)F)cc2)=NO1 (configuration not stated) 5.51%
COc1cccc(S(=O)(=O)Nc2ccc3c(c2)[C@@H]2C[C@@H](CC(=O)NCc4ccc(Cl)cc4)O[C@@H](CO)[C@@H]2O3)c1 21.2%

— PubChem BioAssay AID624491 (Broad Institute, 2012)
